This passage reports z-score and composite z-score results from PubChem BioAssay.

The source made the active and inactive calls.

The nature of assay [1]: optical density shifts of acrAB sulA E. coli – strain DRC41, OD650, 48 h, E. coli filamentation inducer project, primary screen (AID 1152).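 Note: E. coli MC1000 strain DRC41 lacking acrAB efflux pump and sulA.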 The note with it: higher = more signal, called active from +8 up or from −8 down.
The nature of assay [2]: probe aLefty1 binding on compound microarray – biochemical, small-molecule microarray, 635/667 nm fluorescence, primary screen (AID 1153).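 Note: score merges spot fluorescence with signal-to-noise ratio from the scanned slide images.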 The note with it: higher = more signal.
A short description of assay [3]: plasmodial surface anion channel blockers, osmotic lysis – cell-based, P. falciparum Indochina, OD700, 1 h, primary screen (AID 1154). The note with it: P. falciparum Indochina infected RBC osmotic lysis, higher = more signal, called active from +8 up or from −8 down.
Assay [4] in a line: plasmodial surface anion channel blockers, osmotic lysis – cell-based, P. falciparum Indochina, OD700, 2 h, primary screen (AID 1155).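 Note: lysis reports solute entry through the parasite surface anion channel PSAC.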 The note with it: P. falciparum Indochina infected erythrocytes, higher = more signal, called active from +8 up or from −8 down.
A short description of assay [5]: changes in parasitized red cell lysis, either direction – P. falciparum Indochina, OD700, 3 h, PSAC antagonist project, primary screen (AID 1156). The note with it: P. falciparum-infected erythrocytes, osmotic lysis, higher = more signal, called active from +8 up or from −8 down.
Assay [6] can be described thus: plasmodial surface anion channel blockers, osmotic lysis – cell-based, P. falciparum Indochina, OD700, 18 h, primary screen (AID 1157). The note with it: P. falciparum Indochina infected erythrocytes, osmotic lysis OD700, 18 h; higher = more signal, called active from +8 up or from −8 down.
Assay [7] in a line: S6 kinase pathway phospho-S6 level changes – cell-based, A549, cytoblot, luminescence, serum-stimulated, primary screen (AID 1158).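 Note: serum-stimulated A549 lung adenocarcinoma cells; signal is phosphorylated S6 detected by cytoblot immunostaining with HRP secondary.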 The note with it: 5 h, higher = more signal.
Assay [8] concerns the target NADPH oxidase 2 (Homo sapiens) (UniProt P04839). Description: compounds shifting NOX2 Amplex Red fluorescence – cell-based, HEK293-NOX2, PMA-stimulated, NOX inhibitor project, primary screen (AID 1159). Note: test concentration not given here. The note with it: 45 min, higher = more signal, called active from +8 up or from −8 down.
Assay [9] has as its target NADPH oxidase 4 (Homo sapiens) (UniProt Q9NPH5). Put plainly: compounds shifting NOX4 Amplex Red fluorescence – cell-based, HEK293-NOX4, tetracycline-induced, NOX inhibitor project, primary screen (AID 1160). The note with it: HEK293-NOX4, Amplex Red H2O2 fluorescence, 45 min; higher = more signal, called active from +8 up or from −8 down.
The target of assay [10] is NADPH oxidase 5 (Homo sapiens) (UniProt Q96PH1). Put plainly: compounds shifting NOX5 Amplex Red fluorescence – cell-based, HEK293-NOX5, NOX inhibitor project, primary screen (AID 1161). The note with it: HEK293-NOX5, ionomycin, 45 min, higher = more signal.
Sequence of NADPH oxidase 5 (Homo sapiens) (Q96PH1 whole entry, looked up): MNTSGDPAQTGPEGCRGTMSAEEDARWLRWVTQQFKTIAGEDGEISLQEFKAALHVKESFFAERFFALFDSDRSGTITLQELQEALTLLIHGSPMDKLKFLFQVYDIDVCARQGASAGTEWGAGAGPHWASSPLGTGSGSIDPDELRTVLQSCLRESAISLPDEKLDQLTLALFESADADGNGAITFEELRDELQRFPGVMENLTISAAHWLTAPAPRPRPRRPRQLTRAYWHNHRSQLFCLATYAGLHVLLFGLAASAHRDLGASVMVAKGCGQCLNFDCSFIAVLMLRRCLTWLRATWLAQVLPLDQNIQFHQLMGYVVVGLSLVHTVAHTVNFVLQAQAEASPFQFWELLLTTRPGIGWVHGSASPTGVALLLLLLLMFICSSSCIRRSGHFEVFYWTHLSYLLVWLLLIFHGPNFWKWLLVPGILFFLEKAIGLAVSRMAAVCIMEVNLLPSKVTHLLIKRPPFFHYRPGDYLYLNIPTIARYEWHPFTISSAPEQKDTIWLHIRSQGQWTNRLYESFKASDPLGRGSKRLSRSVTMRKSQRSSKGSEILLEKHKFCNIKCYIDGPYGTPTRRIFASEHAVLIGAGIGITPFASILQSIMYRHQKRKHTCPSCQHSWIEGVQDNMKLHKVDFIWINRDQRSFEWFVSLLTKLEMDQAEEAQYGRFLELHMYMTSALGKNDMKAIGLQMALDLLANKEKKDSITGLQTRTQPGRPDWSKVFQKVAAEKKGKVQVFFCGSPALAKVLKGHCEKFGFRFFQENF

Sequence of NADPH oxidase 2 (Homo sapiens) (P04839 whole entry, looked up): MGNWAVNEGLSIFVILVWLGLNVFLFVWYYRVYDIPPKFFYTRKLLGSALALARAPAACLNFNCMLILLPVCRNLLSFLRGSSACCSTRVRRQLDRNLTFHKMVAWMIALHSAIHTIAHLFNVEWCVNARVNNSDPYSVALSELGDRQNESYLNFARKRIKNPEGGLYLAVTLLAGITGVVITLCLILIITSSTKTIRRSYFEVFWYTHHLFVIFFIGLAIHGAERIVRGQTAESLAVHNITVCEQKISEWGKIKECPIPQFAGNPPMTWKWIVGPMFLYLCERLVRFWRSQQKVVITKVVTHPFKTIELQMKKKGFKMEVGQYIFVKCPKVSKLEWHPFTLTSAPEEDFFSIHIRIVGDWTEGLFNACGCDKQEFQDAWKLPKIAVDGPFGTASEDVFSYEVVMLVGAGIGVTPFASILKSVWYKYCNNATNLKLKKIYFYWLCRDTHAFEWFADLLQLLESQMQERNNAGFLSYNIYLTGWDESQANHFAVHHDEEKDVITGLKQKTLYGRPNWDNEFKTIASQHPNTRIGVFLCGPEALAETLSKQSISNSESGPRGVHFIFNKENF
Sequence of NADPH oxidase 4 (Homo sapiens) (Q9NPH5 whole entry, looked up): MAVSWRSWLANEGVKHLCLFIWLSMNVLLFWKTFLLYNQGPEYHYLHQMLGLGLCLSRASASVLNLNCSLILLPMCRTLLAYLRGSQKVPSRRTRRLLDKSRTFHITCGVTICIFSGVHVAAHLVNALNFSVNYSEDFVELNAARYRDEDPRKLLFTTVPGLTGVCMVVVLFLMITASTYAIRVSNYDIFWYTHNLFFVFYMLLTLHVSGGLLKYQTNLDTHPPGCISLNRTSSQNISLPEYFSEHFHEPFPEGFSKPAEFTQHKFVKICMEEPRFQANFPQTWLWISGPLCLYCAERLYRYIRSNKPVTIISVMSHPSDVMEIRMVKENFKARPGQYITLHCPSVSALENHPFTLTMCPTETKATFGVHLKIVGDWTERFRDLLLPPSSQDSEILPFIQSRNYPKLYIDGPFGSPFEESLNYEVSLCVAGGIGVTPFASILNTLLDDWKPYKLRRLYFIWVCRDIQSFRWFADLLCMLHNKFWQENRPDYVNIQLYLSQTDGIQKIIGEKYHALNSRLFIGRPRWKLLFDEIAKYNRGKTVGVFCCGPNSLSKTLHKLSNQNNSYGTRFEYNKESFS

`CCCCCN1CC=CC23O[C@@H]4/C=C\CCCOC(=O)C4[C@H]2C(=O)N(C(CO)C(C)C)[C@@H]3C1=O` (stereo not given in full): the z-score in assay [1] is 1.52 (inactive); in assay [3], 0.724 (inactive); in [4], 0.264 (inactive); in assay [5] it was 0.29 (inactive); in assay [6] it was 0.0866 (inactive); in assay [7] it was 0.0595. Besides, the z-score in assay [8] is 1.59 (inactive); in assay [9], 0.481 (inactive); in [10], 2.17. Besides, in assay [2], the composite z-score was -0.113.
`[N-]=[N+]=NCc1ccccc1[C@@H]1OC(c2ccc(OCCCO)cc2)=N[C@]1(CCS(=O)(=O)c1ccccc1)C(=O)NCc1ccccc1`: the z-score in [1] was -0.665 (inactive); in assay [3] it was 16.4 (active); in [4], 2.27 (inactive); in [5], 1.75 (inactive); in assay [6] it was 0.814 (inactive); in assay [7] it was -0.0212. For the same compound, the z-score was -1.04 (inactive) in [8], 0.0609 (inactive) in assay [9] and -0.898 in assay [10]. Further, the composite z-score in assay [2] is 1.43.
Consider `O=C1NCC(=O)N2[C@@H]1C[C@@H](C(=O)O)[C@H]2c1cccc(OCCO)c1`, for which the z-score in assay [1] is 0.0481 (inactive); in [3], 2.24 (inactive); in [4], 1.34 (inactive); in assay [5], -1.22 (inactive); in [6] it was 0.572 (inactive); in [7], 0.863. Also, the values for the z-score in [8], in assay [9] and in assay [10] were 0.313 (inactive), 0.281 (inactive) and 1.62, respectively. This compound returned a composite z-score in assay [2] of 3.14.
Take `COC(=O)[C@@]1(Cc2ccc(OC)cc2)[C@H]2c3cc(C(=O)N(C)C)n(Cc4cccc5ccccc45)c3C[C@H]2CN1C(=O)c1ccccc1`: the z-score was -1.27 (inactive) in [1]; 2.33 (inactive) in assay [3]; -0.206 (inactive) in [4]; 1.19 (inactive) in [5]; -1.39 (inactive) in assay [6]; 2.11 in assay [7]. In addition, the z-score in assay [8] was -3.14 (inactive); in assay [9], -1.83 (inactive); in [10], -4.62. The compound also yielded a composite z-score in assay [2] of 0.468.
As for `COc1ccc([Si](C)(C)[C@@H]2[C@@H](CC(=O)N3Cc4ccccc4C[C@H]3CO)O[C@]3(C(=O)N(C)c4c(Br)cc(C)cc43)[C@H]2C)cc1`, the z-score was 0.0945 (inactive) in [1]; 9.71 (active) in assay [3]; 2.3 (inactive) in assay [4]; 0.392 (inactive) in assay [5]; 1.9 (inactive) in assay [6]; 2.09 in assay [7]. Further, the z-score in [8] was 0.0136 (inactive); in assay [9] it was 0.0254 (inactive); in assay [10] it was -0.0526. For the same compound, the composite z-score in [2] worked out at 0.297.
Consider `CN(C)CCCC[C@@H]1NC(=O)[C@H]2C[C@@H](C(=O)NCCCCCNC(=O)CS)[C@@H](c3cccc(OCCO)c3)N2C1=O`, for which the z-score was -0.728 (inactive) in assay [1]; 2.9 (inactive) in assay [3]; 0.55 (inactive) in [4]; -0.744 (inactive) in assay [5]; 0.203 (inactive) in [6]; -0.534 in [7]. The z-score is 1.76 (inactive) in assay [8], 0.749 (inactive) in assay [9] and 1.13 in assay [10]. Also, in [2], the composite z-score was -0.0601.
Take `O=C(NCc1ccc(F)cc1)[C@H]1C[C@H]2C(=O)N[C@@H](Cc3ccccc3)C(=O)N2[C@H]1c1ccc(O)cc1`: the z-score is 0.132 (inactive) in assay [1]; 2.64 (inactive) in assay [3]; 0.591 (inactive) in assay [4]; -1.55 (inactive) in assay [5]; 0.498 (inactive) in assay [6]; -0.0688 in assay [7]. Besides, the values for the z-score in [8], in assay [9] and in assay [10] were 0.171 (inactive), 0.301 (inactive) and 0.965, respectively. In addition, in assay [2], the composite z-score was -0.0601.
Take `C[N+](C)(C)CCCCNC(=O)[C@H]1C[C@H]2C(=O)N[C@@H](Cc3ccccc3)C(=O)N2[C@H]1c1ccc(O)cc1`: the z-score in assay [1] is 0.274 (inactive); in [3], 0.891 (inactive); in [4], 0.0222 (inactive); in assay [5] it was -0.271 (inactive); in assay [6] it was 0.228 (inactive); in [7] it was 0.149. For the same compound, the z-score was -2.12 (inactive) in assay [8], -1.27 (inactive) in assay [9] and -2.42 in assay [10]. Also, the composite z-score in [2] was -0.142.
Turning to `[N-]=[N+]=NCc1ccccc1[C@H]1OC(c2ccc(OCCCO)cc2)=N[C@@]1(Cc1ccccc1)C(=O)NCc1ccccc1`, the z-score in assay [1] is 0.336 (inactive); in assay [3], 27.6 (active); in assay [4], 23.5 (active); in assay [5], 1.96 (inactive); in assay [6], 1.77 (inactive); in assay [7], -0.669. For the same compound, the z-score in assay [8] was 1.08 (inactive); in assay [9] it was 0.113 (inactive); in [10] it was -0.549. Further, in assay [2], the composite z-score came to 0.22.
`CCCCCN1CC=CC23O[C@@H]4/C=C\CCCOC(=O)C4[C@H]2C(=O)N(CCCO)[C@@H]3C1=O` (stereo not given in full): the z-score in assay [1] was 2.27 (inactive); in assay [3], 1.33 (inactive); in [4], 0.212 (inactive); in [5], -1.43 (inactive); in assay [6] it was -0.678 (inactive); in [7], 0.696. Further, the figures for the z-score in assay [8], in assay [9] and in assay [10] were 1.46 (inactive), 0.42 (inactive) and 2.13, respectively. For the same compound, the composite z-score in [2] is -0.353.
Regarding `O=C(NCc1ccccc1)[C@@]1(CCS(=O)(=O)c2ccccc2)N=C(c2ccc(OCCCO)cc2)O[C@H]1c1ccccc1`, the z-score is 1.06 (inactive) in [1]; 26.4 (active) in [3]; 10.4 (active) in [4]; 0.559 (inactive) in [5]; 1.99 (inactive) in assay [6]; 0.0734 in assay [7]. For the same compound, the figures for the z-score in assay [8], in [9] and in assay [10] were -0.321 (inactive), 1.35 (inactive) and 1.33, respectively. The compound further registered a composite z-score in [2] of 0.351.
Take `CN1C(=O)C2C=CC(C(O)Cc3ccccc3)N(Nc3ccccc3)C2C1=O` (stereo not given): the z-score in assay [1] was -1.55 (inactive); in assay [3] it was 1.15 (inactive); in assay [4] it was 0.872 (inactive); in [5] it was 0.215 (inactive); in assay [6], 0.9 (inactive); in [7] it was -0.709. Also, the figures for the z-score in assay [8], in assay [9] and in assay [10] were -1.57 (inactive), -4.77 (inactive) and -3.59, respectively. In addition, the composite z-score in assay [2] was -0.0501.
Regarding `CN(C)CCCNC(=O)[C@@]1(c2ccc([N+](=O)[O-])cc2)CC(=O)N(C2CCCCC2)[C@@H]1c1ccc(CO)cc1I`, the z-score in assay [1] was -2.09 (inactive); in assay [3] it was 14.8 (active); in assay [4], 1.44 (inactive); in assay [5], -2.81 (inactive); in [6], 0.037 (inactive); in assay [7], -1.78. Further, the values for the z-score in assay [8], in assay [9] and in [10] were -8.16 (active), -2.52 (inactive) and 0.205, respectively. Moreover, the composite z-score in assay [2] is 0.0824.
